Screening data deposited in PubChem by National Center for Advancing Translational Sciences (NCATS).
This is a sample that favours compounds with a hit; in the whole collection about 21% have one here.
HCV inhibitor = inhibitors of hepatitis C virus infection. Huh7.5.1 HCVcc-Cre infection, luciferase reporter, 44 h. Potency, µM (doses to about 41.8 µM), inactives show top-dose activity change, negative = inhibition, actives largely listed as inhibitors. hit rate 3.4% among 340,000; note: potency is the fitted concentration of half-maximal effect; % is set by controls: 0 for no effect and ±100 for the full control effect
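Luciferase read-out (15 sec integration) after a 15 min room-temperature substrate step quantifies HCVcc-Cre infection. Cells, 1,000 per well, had compound added 4 h post-plating, then virus at ~0.5 moi, and were cultured 44 h.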
HCMV antiviral = inhibitors of human cytomegalovirus | HFF cells, HCMV-luciferase reporter, 72 h; active compounds read low | activity change, negative = inhibition, % at 57.5 µM | hit rate 4.5% among 410,000 | AID 1259415; in the data active = activity change below about -60%; inconclusive = no clear call, values can overlap the other calls; inactive = above about -39%; note: % is set by controls: 0 for no effect and ±100 for the full control effect
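Two-dose cell screen: HFF monolayers treated with compounds and infected with luciferase-expressing HCMV at 1 PFU/cell, 72 h at 37C, then lysed for luciferase measurement.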
Pf growth 96h = inhibits malaria parasite growth, 96 h; AID 504834; Potency, µM (series often up to 28.7 µM), for the others: at the top dose activity change, negative = inhibition, most hits filed as inhibitors; P. falciparum luciferase reporter growth, 96 h; hit rate 6.9% among 320,000; note: potency is the fitted concentration of half-maximal effect; % is set by controls: 0 for no effect and ±100 for the full control effect
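Luminescence readout: decreased luciferase signal marks inhibited growth of reporter-expressing P. falciparum in infected red cells (2% hematocrit, 0.05% parasitemia final), exposed to compound two generations (96 h, 37 C, 5% CO2).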
CHX counter = counter-screen for Shiga toxin inhibitors: cycloheximide protein synthesis inhibition | AID 2314 | max response, % | hit rate 12% among 300,000 | cell reporter, cycloheximide protein synthesis inhibition counterscreen; in the data active = max response mostly above about 13%, no sharp cut-off; inactive = mostly below about 14%; note: read at 38.3 µM for the half of the compounds with a filed dose; 0% is about no effect
Shiga toxin inh = Shiga toxin inhibition; Vero cells, Shiga toxin protein synthesis inhibition reporter; inhibition, % at 38.7 µM; hit rate 9.2% among 290,000; AID 2315; in the data active = inhibition mostly above about 28%, no sharp cut-off; inactive = mostly below about 43%; note: 0% is about no effect
Pf growth 48h = inhibits P. falciparum growth in the first generation, 48 h | P. falciparum luciferase growth in erythrocytes, 48 h | Potency, µM (highest dose often 28.7 µM), without a hit: at the highest dose activity change, negative = inhibition, usual class: inhibitors | hit rate 5.9% among 310,000; note: potency is the fitted concentration of half-maximal effect; % is set by controls: 0 for no effect and ±100 for the full control effect
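Here the parasites carry a stable luciferase gene and grow inside erythrocytes in Albumax-based RPMI medium with compound for one erythrocytic cycle. Activity is scored as loss of luminescent signal.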
* marks the source's active call; other numbers are inactive results; ? = inconclusive; . = no result given; [ ] = dose if it differs, or a comment. Unless noted, calls come from the whole dose curve; as a rule, active = well fitted inhibition curve with a large enough effect; inconclusive = small, poorly fitted or top-dose-only effect, or another doubt; inactive = no such curve, though single readings can be large or run the other way.

SMILES	HCV inhibitor	HCMV antiviral	Pf growth 96h	CHX counter	Shiga toxin inh	Pf growth 48h
O=[N+]([O-])c1cccc(COc2ccccc2CO)c1	.	15.3	.	.	.	.
Cc1cc(C)n(-c2nc(C)c(C)c(=O)n2CC(=O)Nc2ccc(Cl)c(Cl)c2)n1	.	34.6	.	.	.	.
C/C(=N/NC(=O)CCc1c(C)n[nH]c1C)c1cccc([N+](=O)[O-])c1	0.7%	26.9	17.8%	-0.8	-2.2	-21.3%
CC(C)(C)c1ccc(CSc2nnc(-c3ccccn3)n2Cc2ccco2)cc1	?	4.3	.	1.5	-22.9	7.38µM*
O=C1CC(c2cccc(Br)c2)c2cc3c(cc2N1)CCC3 (stereo not drawn)	?	-65.4*	?	-4.1	11.3	?
CCC(=O)c1ccc(OCC(O)CN(C)C2CCCCC2)cc1 (stereo not drawn)	?	25.3	-22.6%	0.1	-2.4	5.3%
O=C(C1CCC(CNS(=O)(=O)c2ccccc2)CC1)N1CCOCC1 (stereo not drawn)	2.2%	51.0	0.0%	7.6	1.3	36.0%
COc1ccc(NC(=O)Cn2nc(C(=O)O)c3ccccc3c2=O)cc1OC	13.8%	-12.0	33.0%	-2.8	-3.3	34.5%
COc1ccc(Cc2nnc(N/N=C/c3ccc(O)cc3O)[nH]c2=O)cc1OC	?	9.9	?	1.3	14.4	4.15µM*
COc1ccc(C(=O)N(c2ccc(OC)cc2)S(=O)(=O)c2ccc3c(c2)n(C)c(=O)n3C)cc1	.	-8.6	.	.	.	.
COc1ccc(C2=NC(C)(C)Cc3cc(OC)c(OC)cc32)cc1OC	-2.6%	-0.9	?	-2.1	.	-0.5%
CC(=O)c1ccccc1NC(C(=O)NC1CCCCC1)c1ccccc1F (stereo not drawn)	.	-11.1	.	.	.	.
Cc1cccc(-n2ncc(C(=O)N3CCN(Cc4ccccc4)CC3)c2C2CCN(C(=O)OC(C)(C)C)CC2)c1	.	0.0	.	.	.	.
Cc1ccc(OCc2cc(C(=O)Nc3ccccc3)oc2C)cc1	-28.3%	34.2	3.4%	50.6*	85.2*	.
Cc1cc(C)n(CC(O)COc2ccccc2C(=O)Nc2ccccc2)n1 (stereo not drawn)	2.2%	12.3	?	-3.5	-3.4	1.85µM*
CC(NC(=O)/C=C/c1ccco1)c1nc2ccccc2n1Cc1ccccc1F (stereo not drawn)	-4.5%	-25.1	10.4µM*	27.4*	59.8	?
O=C(Nc1ccc(Cl)cc1)Nc1ccccc1CC[N+](=O)[O-]	?	13.9	?	24.3	40.7*	11.7µM*
C=CCC1(C(=O)NCCO)CCN(C(=O)OC(C)(C)C)CC1	4.4%	91.3	12.5%	-2.2	-6.0	30.1%
CC(=O)N1N=C(c2ccco2)CC1c1cccs1 (stereo not drawn)	4.7%	23.6	-2.2%	5.4	-5.2	-8.9%
Cn1c(NCc2ccccc2O)nc2ccccc21	6.1%	112.3	.	38.4*	37.2	-2.0%
O=C(CCS(=O)(=O)c1ccc(Br)cc1)NC1CCCC1	6.3%	42.2	-3.4%	-5.4	-11.4	.
CCn1cnc2c1c(=O)n(CC(=O)N1CCc3ccccc31)c(=O)n2Cc1ccccc1	-4.3%	9.5	?	-3.5	-1.6	.
CCCCC(C(=O)O)C(C)CC(=O)Nc1nccs1 (stereo not drawn)	7.7%	3.8	0.0%	-1.8	1.9	31.1%
CN1CCN(C(=O)CCN2C(=O)/C(=C\c3ccc(Cl)cc3)SC2=S)CC1	7.8%	.	8.28µM*	4.8	11.2	-7.4%
Cc1ccc(-n2c(N)c(-c3nc4ccccc4n3C)sc2=S)cc1	-28.0%	55.3	18.1%	11.1*	17.5	1.47µM*
SMILES	HCV inhibitor	HCMV antiviral	Pf growth 96h	CHX counter	Shiga toxin inh	Pf growth 48h
CCN(CC)CCNC(=O)C(Cl)=C1C(Cl)=C(Cl)C(Cl)=C1Cl	?	-76.3*	.	.	.	.
COc1ccc(-c2c(C#N)c(N)nc3c2CCCCCC3)cc1OC	10.0%	-32.6	-20.4%	11.4	-6.1	.
COC(=O)[C@H](Cc1c[nH]c2ccccc12)NC(=O)NCc1ccccc1	-0.6%	?	9.3%	2.6	-5.0	6.6%
C/C(=N\Nc1cccc([N+](=O)[O-])c1)c1ccccc1O	?	-22.4	101.3%	32.7*	72.8*	98.0%
Cc1cc(NC(=O)CSc2ccc3nnc(-c4ccc(Cl)cc4)n3n2)no1	?	-20.0	19.5%	-4.6	-12.2	.
Cc1c(C(=O)Nc2ccccc2Cl)oc2ccc(S(=O)(=O)N3CCCCCC3)cc12	.	5.6	.	.	.	.
CC1CC(C)CN(Cc2nc(N)nc(Nc3ccc4ccccc4c3)n2)C1 (stereo not drawn)	12.6µM*	-2.7	.	2.2	3.7	11.7µM*
COc1cccc(-c2nc(SCC(=O)NCc3ccco3)c3c(=O)n(C)c(=O)n(C)c3n2)c1	.	-18.0	.	.	.	.
COC(=O)Cn1cc(C(=O)OC)c2ccccc21	9.1%	-0.1	-14.5%	4.5	-5.1	28.2%
O=C(OCC(=O)N1CCOCC1)c1ccccc1SCC(=O)N1CCCC1	12.2%	-16.6	.	-3.1	-9.1	.
COc1ccc(CNC(=O)[C@H](C)NC(=O)C2CCN(C(=O)[C@@H](N)Cc3ccccc3)CC2)cc1	?	21.2	0.0%	-2.7	0.7	3.0%
O=C(Nc1c(-c2ccccc2)nc2ccccn12)c1ccccc1	-8.8%	15.2	-29.6%	4.8	18.7	?
Cc1ccc(S(=O)(=O)Nc2cccc(C(=O)NCc3ccc(S(N)(=O)=O)cc3)c2)cc1	8.4%	6.8	-1.8%	-1.2	-13.7	3.3%
CC(=O)NNC(=O)CCn1c2c(c3ccccc31)CCCC2	-25.4%	1.9	87.3%	-1.9	-8.6	-12.1%
N#C/C(=C\c1c[nH]c2ccc(Br)cc12)c1ccccn1	11.2µM*	.	9.28µM*	13.3	22.4	?
CCOc1ccc(OCc2ccc(C(=O)NC(C)C)o2)cc1	?	26.0	11.7µM*	39.8*	43.0*	?
CC1(C)Cc2c(c(N3CCOCC3)nc3snc(NC(=O)c4ccccc4)c23)CO1	?	?	8.28µM*	-2.4	-6.8	.
Cc1cc(=O)oc2cc(OC(C)C(=O)NCC3CCC(C(=O)O)CC3)ccc12 (stereo not drawn)	10.7%	25.3	?	-0.8	-5.3	-34.7%
CCOC(=O)c1cc(C(=O)Nc2ccccc2F)nn1C	-4.0%	138.9	334.2%	37.2*	72.0*	.
CCc1ccc(N=C2NC(=O)CC(C(=O)Nc3ccc(OC)cc3)S2)cc1 (stereo not drawn)	.	5.3	.	.	.	.
Cc1onc(-c2ccccc2Cl)c1C(=O)N1CCN=C1SCc1cccnc1	10.8%	33.4	2.08µM*	10.4	-2.0	4.7%
CCc1cccc(CC)c1NC(=O)c1ccccc1CCc1ccccc1	-18.7%	37.7	0.0%	-3.6	-4.7	14.7µM*
c1ccc2oc(NC3=NCN(CC4CCCO4)CN3)nc2c1 (stereo not drawn)	0.8%	101.5	.	28.7*	81.4*	112.1%
Cc1ccn2c(=O)c(C(=O)NCCCN3CCCCC3C)c(O)nc2c1 (stereo not drawn)	21.0%	16.3	?	-3.1	13.3	-12.2%
O=C(NNC(=S)NC1CCCCC1)c1ccc2c(c1)OCO2	-24.1%	37.2	106.8%	-2.4	-4.1	102.6%
